Experimental data: PubChem BioAssay AID2283234 (EPA ToxCast)
Records with an inconclusive call do not appear. Activity calls are given as the source filed them. How the source made its calls: active means hit-call score of the fitted dose curve at least 0.9, where 1 is the maximum; inconclusive means response in the unintended direction; inactive means score below 0.9.

Target: human Dual Specificity Styrosine-Phosphorylation-Regulated Kinase 1A (DYRK1a), DYRK1A (gene 1859) (UniProt Q13627)
Test: NVS_ENZ_hDYRK1a: NovaScreen (NVS) Enzymatic Assay for human Dual Specificity Styrosine-Phosphorylation-Regulated Kinase 1A (DYRK1a)
Procedure: NVS_ENZ_hDYRK1a is a biochemical, single-readout assay that uses extracted gene-proteins in a cell-free assay. Measurements were taken 1 hour after chemical dosing in a 96-well plate.NVS_ENZ_hDYRK1a is one of one assay component(s) measured or calculated from the NVS_ENZ_hDYRK1a assay. It is designed to make measurements of enzyme activity, a form of enzyme reporter, as detected with fluorescence intensity signals by Fluorescence and electrophoretic mobility shift technology.Data from the assay component NVS_ENZ_hDYRK1a was analyzed into 1 assay endpoint. This assay endpoint, NVS_ENZ_hDYRK1a, was analyzed in the positive analysis fitting direction relative to DMSO as the negative control and baseline of activity. Using a type of enzyme reporter, loss-of-signal activity can be used to understand changes in the enzymatic activity as they relate to the gene DYRK1A. Furthermore, this assay endpoint can be referred to as a primary readout, because this assay has produced multiple assay endpoints where this one serves a enzymatic activity function. To generalize the intended target to other relatable targets, this assay endpoint is annotated to the kinase intended target family, where the subfamily is dual-specific kinase.
Binding assays used specific radioligands (tritiated, iodinated) with non-radioactive competitive displacement ligands in agonist or antagonist protocols (as indicated) and various reference compounds and inhibitors to titrate specific binding to receptors and transporters. Most enzyme assays (CYPs, kinases, phosphatases, proteases, HDACs) used recombinant protein and specific substrates (fluorescence mostly, some colorimetric and radioactive) and inhibitors, followed by a biochemical separation of substrate and product. All assays for the biochemical HTS were initially run in duplicate at a single concentration (10 uM for CYP450 assays and 25 uM for all others). […] Each assay was run with positive and negative controls, and concurrent controls on every plate. The follow-up (secondary) screen tested active chemical-pairs in concentration series, as well as a few additional assays not tested in the primary screen, some selected negative inactives, and several cases re-run in the concentration series for confirmatory purposes.

`CC(C)(C)[C@@H](O)[C@@H](Cc1ccc(Cl)cc1)n1cncn1` was tested. Which outcome did it give?
The outcome was “inactive”.

How did the outcome turn out when `N#CSCSc1nc2ccccc2s1` was run?
The outcome was “inactive”.

`O=C(O)C1(C(=O)Nc2ccc(Cl)cc2Cl)CC1` was tested. Which AC50 did it give?
Its AC50 is 5.11 µM (active).

Which AC50 does the source give for `S=C([S-])NCCNC(=S)[S-].[Mn+2]` here?
The AC50 was 6.02 µM (active).

Which AC50 does the source give for `S=C(S)NCCNC(=S)S.[Mn+2].[S-]C([S-])=NCCN=C([S-])[S-].[Zn+2]` here?
The AC50 was 1.39 µM (active).
